Results as given in PubChem BioAssay (NCI).
About 83,000 compounds went through this panel and 20% of them were active in at least one assay; those are over-represented in the sample as a whole.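 Testing used 96-well plates and a 48-hour single-concentration exposure. Example: -40 means 40% of the starting cells died.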 Unmarked numbers belong to inactive results. Active and inactive are the calls of the source. How the source made its calls: active means growth percent below 10; inactive means the rest.

Key:
Assay in all cases: NCI-60 one-dose screen, 48 h (100 = growth as untreated, 0 = no growth, -100 = all killed)
Conditions in all cases: 10 µM unless noted
SK-MEL-2 melanoma = system: SK-MEL-2 melanoma
EKVX NSCLC = system: EKVX NSCLC
SN12C renal = system: SN12C renal
UO-31 renal = system: UO-31 renal
TK-10 renal = system: TK-10 renal
ACHN renal = system: ACHN renal
A498 renal = system: A498 renal
CCRF-CEM leukemia = system: CCRF-CEM leukemia
MOLT-4 leukemia = system: MOLT-4 leukemia
SR leukemia = system: SR leukemia
RPMI-8226 leukemia = system: RPMI-8226 leukemia
OVCAR-8 ovarian = system: OVCAR-8 ovarian
OVCAR-5 ovarian = system: OVCAR-5 ovarian
OVCAR-4 ovarian = system: OVCAR-4 ovarian
SK-OV-3 ovarian = system: SK-OV-3 ovarian
IGROV1 ovarian = system: IGROV1 ovarian
OVCAR-3 ovarian = system: OVCAR-3 ovarian
HS 578T breast = system: HS 578T breast
NCI/ADR-RES ovarian = system: NCI/ADR-RES ovarian
CAKI-1 renal = system: CAKI-1 renal

Compound | growth (SK-MEL-2 melanoma) | growth (EKVX NSCLC) [%] | growth (SN12C renal) | growth (UO-31 renal) | growth (TK-10 renal) [%] | growth (ACHN renal) | growth (A498 renal) | growth (CCRF-CEM leukemia) | growth (MOLT-4 leukemia) | growth (SR leukemia) | growth (RPMI-8226 leukemia) | growth (OVCAR-8 ovarian) [%] | growth (OVCAR-5 ovarian) | growth (OVCAR-4 ovarian) | growth (SK-OV-3 ovarian) [%] | growth (IGROV1 ovarian) | growth (OVCAR-3 ovarian) | growth (HS 578T breast) | growth (NCI/ADR-RES ovarian) | growth (CAKI-1 renal)
COc1ccc2nc3ccccc3c(NCc3ccc(Cl)cc3)c2c1 | 71.3% | 33.8 | 22.1% | 1.86% (active) | 52.9 | 17.1% | 8.58% (active) | 8.43% (active) | -8.25% (active) | -29.6% (active) | -44.9% (active) | 29.7 | 26.5% | 24.5% | 64 | 16.3% | 51% | 36% | 22.9% | 
C=C1C[C@@]2(C)C(CC[C@]3(C)C2CC=C2C4CC(C)(C)C[C@@H](OC(=O)/C(C)=C\C)[C@]4(C(=O)O)CC[C@]23C)C(C)(C)C1=O (some centres undefined) | 18.8% | 31.7 | 6.55% (active) | -74.6% (active) | 17.2 | -83.8% (active) | -17.4% (active) | 2.34% (active) | 7.64% (active) | -0.663% (active) | -15.6% (active) | 15 | 7.88% (active) | 39.4% | 86.2 | 1.07% (active) | -16.8% (active) | 51.3% | 9.03% (active) | 
O/N=C/c1ccncc1 | 112% | 100 | 121% | 102% | 100 | 109% | 101% | 95.5% | 111% | 107% | 94% | 107 | 116% |  | 100 | 114% | 113% | 107% | 105% | 
COc1cc(OC)c(Cl)cc1N | 116% | 118 | 93.1% | 91.3% | 105 | 101% | 90.9% | 97.3% | 108% | 109% | 104% | 104 | 111% | 109% | 100 | 114% | 103% | 77.9% | 109% | 
CCN(CCC#N)c1ccccc1 | 106% | 101 | 90.8% | 89.1% | 117 | 112% | 130% | 93.6% | 101% | 96.4% | 98% | 103 | 102% | 100% | 114 | 115% | 113% | 91.8% | 105% | 
CCOC(=O)c1cnc(SCC)nc1SC#N | 96.1% | 99.8 | 95.7% | 95.2% | 84.3 | 71.3% | 106% |  |  |  |  | 96.8 | 94% |  | 115 | 98.7% | 87.3% | 121% | 100% | -65.3% (active)
CN1C(=O)NC(Cc2c[nH]c3c(Cl)cccc23)C1=O (centres undefined) | 106% | 118 | 101% | 78.5% | 147 | 99.3% | 106% | 113% | 111% | 101% | 119% | 112 | 102% | 101% | 113 | 108% | 90.8% | 103% | 100% | 
CCN(CC)CC(=O)Nc1c(C)ccc(N)c1C | 99.4% | 96.5 | 99.4% | 86.2% | 100 | 112% |  | 112% | 115% | 151% | 111% | 105 | 99.2% | 99.1% | 96.7 | 95.4% | 109% | 105% | 99.2% | 102%
Cc1ccc(Nc2cc(Cl)c([N+](=O)[O-])cc2[N+](=O)[O-])cc1 | 28.3% | 102 | 24.6% | 77.7% | 15.5 | 26% | 92.3% |  | 10.3% | 4.96% (active) |  | 26.8 | 46.3% |  | 83.5 | 27.7% | 0.375% (active) | 92.1% | 26.5% | 32.8%
CCN1CCN(Cc2ccc(NC(=O)Nc3ccc(-n4ccc5c(NC(=O)c6ccccc6)nccc54)cc3)cc2C(F)(F)F)CC1 | -31.5% (active) | 87.4 | 58.3% | -48.6% (active) | 25.5 | -46.3% (active) | 105% |  | -32.8% (active) | -30.9% (active) |  |  | 30.7% | 78.8% | 62.7 | 43.9% | -51.9% (active) | 74.1% | 27.8% | 47.3%
Cc1ccc(C)c(NC(=O)c2sc3c(=O)[nH]cnc3c2C)c1 | 41.4% | 85 | 101% | 74.9% | 77.8 | 116% | 70.3% | 83.1% | 69.9% | 15.8% | 87.7% | 98.2 | 127% |  | 101 | 79.8% | 70.7% | 78.9% | 58% | 
Cc1ccc(C)c2c1SC1=NNC(Oc3ccc(Cl)cc3)=C(C#N)C(=N)N12 | 132% | 100 | 117% | 85.3% | 125 | 90.6% | 87.1% | 96.8% | 85.2% | 113% | 98.7% | 108 | 111% |  | 95.7 | 87.8% | 110% | 103% | 105% | 
COc1ccc2c(c1)N(Cc1ccc(Cl)cc1)CCC2N1CCCC1=O (centres undefined) | 64.4% | 36.9 | 39.2% | 8.64% (active) | 55.3 | 53.3% | -7.14% (active) |  | 34.5% | 34.2% |  |  | 66% | 34% | 43.4 | 13.2% | 43.8% | 10.7% | 53.3% | 40.8%
O=C(C(=O)N1CCCC1)c1cn(CCCn2cc(C(=O)C(=O)N3CCCC3)c3cc(Br)ccc32)c2ccc(Br)cc12 | 107% | 54 | 83.3% | 72.6% | 92.7 | 55.2% |  | 74% | 73.6% | 65.9% | 76.8% | 59.6 | 94.7% | 5.38% (active) | 90.4 | 67.9% | 60% | -9.76% (active) | 51% | 46.7%
O=C(Nc1cccc(Cl)c1)Nc1ccccc1Cl | 98.5% | 72.1 | 81.5% | 69.8% | 88.5 | 89.9% | 63.4% | 84.7% | 75% | 82.1% | 55.9% | 87.3 | 115% |  | 101 | 85.9% | 78.4% | 90.7% | 80.6% | 
CC(=O)Nc1c(Br)cc2c(c1Br)Cc1cc(Br)ccc1-2 | 99.6% | 55.3 | 83.1% | 67.3% | 109 | 60.8% |  | 66.4% | 76.9% | 54.4% | 83% | 68.7 | 108% | 9.85% (active) | 85.7 | 45% | 87% | -7.93% (active) | 76.1% | 81.1%
O/N=C1\c2ccccc2-c2ccc(Br)cc21 | 115% | 88.6 | 101% | 81.6% | 108 | 94.2% |  | 71.8% | 89.2% | 102% | 105% | 105 | 113% | 104% | 113 | 116% | 118% | 158% | 115% | 91.6%
